# Measurements taken from paper PMC4336329 (PLoS ONE, 2015).
# In all, about 310,000 compounds went through this assay and about 14,000 (4.5%) showed an effect of 50% or more. The effect is printed as a negative number. This is one part of a sample in which strong results are shown more often than they occur.
# Biological target: human ether-à-go-go-related gene (hERG) potassium channel (human, UniProt Q12809)
# Assay: primary screen, population patch clamp on CHO cells stably expressing hERG; higher = less effect of the substance
# 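Further: peak tail current of the secondary pulse compared with the same well before compound.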
# Sequence of human ether-à-go-go-related gene (hERG) potassium channel (Q12809 whole entry, looked up): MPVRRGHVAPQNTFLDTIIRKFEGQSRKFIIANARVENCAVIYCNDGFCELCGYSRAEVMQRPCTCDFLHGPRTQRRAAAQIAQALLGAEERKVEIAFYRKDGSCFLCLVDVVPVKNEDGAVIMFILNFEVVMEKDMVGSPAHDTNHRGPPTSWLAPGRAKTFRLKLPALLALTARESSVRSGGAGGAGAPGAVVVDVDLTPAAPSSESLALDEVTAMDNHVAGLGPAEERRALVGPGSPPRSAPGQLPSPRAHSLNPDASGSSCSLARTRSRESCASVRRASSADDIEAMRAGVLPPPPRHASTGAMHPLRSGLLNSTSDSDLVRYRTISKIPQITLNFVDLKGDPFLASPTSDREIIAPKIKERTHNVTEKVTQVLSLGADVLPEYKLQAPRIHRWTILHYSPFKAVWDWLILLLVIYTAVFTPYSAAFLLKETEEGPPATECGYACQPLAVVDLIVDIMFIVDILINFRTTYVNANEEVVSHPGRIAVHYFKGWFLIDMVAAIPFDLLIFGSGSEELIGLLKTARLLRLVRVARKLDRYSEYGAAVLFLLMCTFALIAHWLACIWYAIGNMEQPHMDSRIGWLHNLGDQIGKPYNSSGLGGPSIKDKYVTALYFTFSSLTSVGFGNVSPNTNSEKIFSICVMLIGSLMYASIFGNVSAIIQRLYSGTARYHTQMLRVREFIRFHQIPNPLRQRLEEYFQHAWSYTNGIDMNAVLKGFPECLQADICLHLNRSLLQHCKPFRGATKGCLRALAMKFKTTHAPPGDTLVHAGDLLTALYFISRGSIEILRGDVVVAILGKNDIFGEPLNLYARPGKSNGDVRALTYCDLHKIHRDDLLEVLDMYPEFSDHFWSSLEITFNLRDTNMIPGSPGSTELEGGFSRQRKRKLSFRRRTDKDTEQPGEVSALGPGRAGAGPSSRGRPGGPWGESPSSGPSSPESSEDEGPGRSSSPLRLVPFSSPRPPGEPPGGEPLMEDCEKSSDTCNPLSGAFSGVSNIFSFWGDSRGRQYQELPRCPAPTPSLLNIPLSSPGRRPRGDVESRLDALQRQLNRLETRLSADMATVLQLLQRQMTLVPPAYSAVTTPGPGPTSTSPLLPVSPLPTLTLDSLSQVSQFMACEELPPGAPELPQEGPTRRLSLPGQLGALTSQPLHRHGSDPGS
row,Compound,"hERG current change (%, negative = inhibition) at 10uM [%]"
1,CCCNc1c(NS(=O)(=O)c2ccc(C(C)(C)C)cc2)c(=O)oc2ccccc12,10.8
2,CN(Cc1cnccn1)C(=O)CC1C(=O)NCCN1Cc1ccc(F)cc1Cl (centres unmarked),20
3,CCOC(=O)N1CCC(N2Cc3cccc(C(=O)N4CCN(c5cccc(C)c5C)CC4)c3C2=O)CC1,-36.7
4,O=C(NC1CCCCC1)N1CCSC1=Nc1ccccc1,-5.04
5,O=C(CCCn1c(SCc2ccccc2F)nc2ccccc2c1=O)NCC1CCCO1 (centres unmarked),-14
6,C/C(=C\c1ccccc1)CN1CCN(c2ccccc2)CC1,-3.31
7,CCN(Cc1ccccc1)S(=O)(=O)c1cc(C(=O)NCC2CCCCC2)ccc1OC,-9.52
8,CC(C)CCNC(=O)C12CN(Cc3ccccc3)CC1C(c1ccc([N+](=O)[O-])cc1)=NO2 (centres unmarked),-53.1
9,COc1ccc(S(=O)(=O)N2CCC(N3CCCCC3)CC2)cc1,-11.7
10,NC1=NC(=O)/C(=C\c2cccs2)S1,8.6
11,Cc1ccc(C(=O)N/C(=C\c2ccc3c(c2)OCO3)C(=O)Nc2ccc(C(=O)O)cc2)cc1,17.9
12,COc1cc(C(=O)Nc2ccc(S(=O)(=O)Nc3nccc(C)n3)cc2)cc(OC)c1OC,12.9
13,O=c1c2ccccc2nc(-c2ccccc2)n1-c1ccccc1O,16.1
14,C/C=C/c1ccc(OCC(O)CNCC(c2ccc(OC)cc2)N(C)C)c(OC)c1.O=C(O)C(=O)O (centres unmarked),-66.5
15,C#CC[N+](C)(C)CC#Cc1ccc(C)cc1.[Br-],6.33
16,O=C(Nc1nc2ccccc2s1)C1CCN(S(=O)(=O)c2cc([N+](=O)[O-])ccc2Cl)CC1,10.4
17,CCOc1ccc(CN2CCN(C(=O)Cc3ccccc3)CC2)cc1.O=C(O)C(=O)O,-44.1
18,COc1cccc(N2CCN(C(=O)c3ccc(CS(=O)c4ccccc4Cl)o3)CC2)c1 (centres unmarked),-30.8
19,Cc1ccc(S(=O)(=O)N(C)c2ccc(OC(C)C(=O)N3CCCC3)cc2)cc1C (centres unmarked),-37.6
20,C[C@]12C(=O)N(c3ccc(Cl)cc3)C(=O)N1[C@@H]1c3ccccc3OC[C@@H]1[C@H]2c1ccccc1,8.19
21,O=C(CN1CCN(S(=O)(=O)c2ccc(F)cc2)CC1)Nc1ccc(Cl)c(C(F)(F)F)c1,9.48
22,Cn1c(=O)c2c(nc(Sc3ncccn3)n2Cc2ccccc2Cl)n(C)c1=O,-8.1
23,CC1(C)Cc2c(cnn2-c2ccccc2)C(NC(=O)CCCn2cncn2)C1 (centres unmarked),-1.88
24,Cc1ccc(NCc2nnc(SCC(=O)N(Cc3ccccc3)C(C)(C)C)o2)c(C)c1,-9.53
25,O=C(CN1C(=O)C2CCCCC2C1=O)Nc1nc(-c2ccc(F)cc2)cs1 (centres unmarked),5.21
26,CCOC(=O)c1oc2ccccc2c1NC(=O)c1ccc(S(=O)(=O)N(C)C)cc1,13
27,C/C(=N\Nc1ccccn1)c1ccc(C#N)cc1,-19.3

row,Compound,"hERG current change (%, negative = inhibition) at 10uM [%]"
1,Cc1ccccc1NC(=O)C1C2CCCCC21 (centres unmarked),6.99
2,COc1ccc(Nc2nc(N)nc(CN3CCC(Cc4ccccc4)CC3)n2)cc1,-79
3,Cc1ccc(S(=O)(=O)N2CCOCC2)cc1NC(=O)C(c1ccc(Cl)cc1)C(C)C (centres unmarked),1.8
4,CCCCc1c(O)nc(SCCN(C)C)n(-c2ccccc2)c1=O,10.1
5,CN(c1ccc(C(=O)N2CCCCC2)cc1)S(=O)(=O)c1ccccc1,-10.8
6,COc1ccc(CC(=O)Nc2c(C(=O)N3CCN(c4ccccc4OC)CC3)oc3ccccc23)cc1OC,-24.4
7,Br.Oc1ccc(C2CNCCc3c2cc(O)c(O)c3Cl)cc1 (centres unmarked),-3.12
8,Cc1nc2ccccc2n1C1CCN(Cc2nnnn2CCc2ccccc2)CC1.Cl,-68.6
9,O=C(COc1ccccc1)Nc1ccc(CN2CCCCC2)cc1,-26.9
10,CC(C)(C)Nc1nc(NCc2cccnc2)nc(N2CCOCC2)n1,4.02
11,CCCCn1c(N)c(S(=O)(=O)c2ccc(C)cc2)c2nc3ccccc3nc21,-0.298
12,CCN1C[C@]2(COC)CC[C@H](OC)[C@@]34C1[C@]1(OCO[C@@]15C[C@H](OC)[C@H]1C[C@@H]3[C@@H]5[C@H]1OC)[C@@H](O)[C@H]24,10.5
13,COC(=O)c1ccc(COc2ccc(/C=N/NC(N)=S)cc2)o1,-5.9
14,COc1ccccc1Nc1nc(N)nc(CN2CCN(c3ccccc3)CC2)n1,-52.9
15,OC(COc1ccccc1)CN1CCOCC1 (centres unmarked),9.83
16,Cc1ccc(OCC(O)CN2CCN(c3ccccc3)CC2)cc1 (centres unmarked),-38.6
17,CCOC(=O)[C@@H]1[C@H]2COc3ccc(Br)cc3[C@H]2N2C(=O)N(c3ccc(C)cc3)C(=O)[C@]12C,-4.14
18,CC(C)[C@@H](CSc1ccccc1)N1CCN(Cc2ccccc2)CCC1=O,-63.4
19,CC1CCN(c2nnc(-c3cccs3)c3ccccc23)CC1,-41.6
20,O=C(NCCCCNC(=O)c1ccc(F)cc1)c1ccc(F)cc1,13.3
21,Cc1ccc(CC(=O)N2CCN(S(=O)(=O)c3ccccc3)CC2)cc1C,-55.5
22,O=C(NC(Nc1nc2ccc([N+](=O)[O-])cc2s1)(C(F)(F)F)C(F)(F)F)c1ccccc1Cl,-23.1
23,O=C(NCC1CCN(Cc2ccccc2Cl)CC1)Nc1ccccc1F,-44.7
24,COc1ccc(S(=O)(=O)N2CCOCC2)cc1NC(=O)CSc1ccc(F)cc1,-42.6
25,Cc1cccc(-n2cc(-c3ccc([N+](=O)[O-])cc3)[nH]c2=S)c1,-2.96
26,CCN(CC)c1ncnnc1-c1ccccc1,15.9
27,CC(=O)Nc1ccc(S(=O)(=O)NCc2ccc3[nH]c(C)cc3c2)cc1,21

row,Compound,"hERG current change (%, negative = inhibition) at 10uM [%]"
1,O=C(CN(c1ccc2c(c1)OCCO2)S(=O)(=O)c1ccccc1)NCc1ccco1,4.37
2,CC(/C=N/n1cnnc1)=C\c1ccco1,-16.9
3,Cc1cccc(NS(=O)(=O)c2cccc(C(=O)N3CCCCCC3)c2)c1,-3.09
4,Cc1oc(-c2ccc(Cl)cc2)nc1CN1CCC(C(=O)NCc2cccs2)CC1,-61.5
5,CCN(CC)CCN1C(=O)Cn2c(C)c(C)c3cccc1c32.O=C(O)C(O)C(O)C(=O)O,-65.1
6,CC(/C=C1\SC(=S)N(CCCC(=O)Nc2ccc(C(=O)O)c(O)c2)C1=O)=C\c1ccccc1,7.47
7,CCCc1cc(=O)oc2c3c(cc(OCC(=O)NCCN4CCOCC4)c12)OC(C)(C)CC3,-18.3
8,CCN(CC)CCNC(=O)COc1ccc(OC)cc1.Cl,-9.07
9,CN1C[C@@H]2C[C@@H](C3=Cc4cc(Cl)ccc4OC3)N3CCC[C@@]23C1=O,-32.7
10,N#Cc1c(-c2ccccc2)nc(-c2cccnc2)[nH]c1=O,17.6
11,COc1ccc(C(=O)N/C(=C\c2ccccc2)C(=O)NCCCn2ccnc2)cc1,-55.8
12,Cc1cccc(/C=N/NC(=O)c2cccc(NC(=O)c3ccccc3)c2)n1,0.172
13,O=C(Cc1cccs1)N=Nc1c(O)[nH]c2ccccc12,7.07
14,O=C(O)c1ccccc1OCc1ccccc1Cl,6.55
15,COc1cc(OC)c2c(-c3ccccc3)cc(=O)oc2c1C(CCN1CCCCC1)c1ccc(N(C)C)cc1 (centres unmarked),-25
16,CCCCCOc1ccc(Cn2ccnc2)cc1[N+](=O)[O-].Cl,-45.4
17,CSc1ccc(CN2CCCC(CNC(=O)c3ccc(F)cc3)C2)cc1 (centres unmarked),-70.8
18,O=C(COc1ccc(Cl)cc1)NC(=S)Nc1ccccc1N1CCOCC1,17.4
19,Cl.O=C1Cc2ccccc2Sc2cc(OCCCN3CCCCC3)ccc21,-69.8
20,COc1ccc(NC(C)=O)cc1NC(=O)CN1CCN(CC(=O)Nc2ccccc2Cl)CC1,-53.3
21,O=C(CSc1nnc(CNC(=O)c2ccco2)o1)c1ccccc1,4.14
22,O=[N+]([O-])c1ccc(/C=N/Nc2nc(-c3ccccc3)c3cc(Br)ccc3n2)o1,-4.84
23,O=C1CC(c2ccccc2)CC(=O)C1CS(=O)(=O)c1ccccc1 (centres unmarked),18.1
24,Cc1ccc(S(=O)(=O)NNC(=O)C(O)(c2ccccc2)c2ccccc2)cc1,1.02
25,O=C(CSc1ncnc2ccccc12)Nc1cc(S(=O)(=O)N2CCCCC2)ccc1Cl,14.4
26,Cc1ccccc1N1CCN(C2CCCN(C(=O)c3noc4c3CCCC4)C2)CC1 (centres unmarked),-63.5
